Consider 16 compounds from PubChem BioAssay (NCATS).

Results filed as inconclusive are left out. Activity calls are given as the source filed them. Unless noted, the call rests on the fitted dose curve.

In experiment [1] the target is Bile acid receptor (Homo sapiens) (UniProt Q96RI1). In words: qHTS assay for small molecule antagonists of farnesoid X receptor signaling (AID 588526). Further: potency means the concentration at half of the fitted maximal effect. In a few lines: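 Antagonist mode: titrated compounds tested against chenodeoxycholic acid stimulation (normalized to 50 uM CDCA and DMSO) in GeneBLAzer HEK293T cells for 16 h. Beta-lactamase read by CCF4 fluorescence; IC50 from Hill fits.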
Bile acid receptor (Homo sapiens), sequence (Q96RI1 whole entry, looked up): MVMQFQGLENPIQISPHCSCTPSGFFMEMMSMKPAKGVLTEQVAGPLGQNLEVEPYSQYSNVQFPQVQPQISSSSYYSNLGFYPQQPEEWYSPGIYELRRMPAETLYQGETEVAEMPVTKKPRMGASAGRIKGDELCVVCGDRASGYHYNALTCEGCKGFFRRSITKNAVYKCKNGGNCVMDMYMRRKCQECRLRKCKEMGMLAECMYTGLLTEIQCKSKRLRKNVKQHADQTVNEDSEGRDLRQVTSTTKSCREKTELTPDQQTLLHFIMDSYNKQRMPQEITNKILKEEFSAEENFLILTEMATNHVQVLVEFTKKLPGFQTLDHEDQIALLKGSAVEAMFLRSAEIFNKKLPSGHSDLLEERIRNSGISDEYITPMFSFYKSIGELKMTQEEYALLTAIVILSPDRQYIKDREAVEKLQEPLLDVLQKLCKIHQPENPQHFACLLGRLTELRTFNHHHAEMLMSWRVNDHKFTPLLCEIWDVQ

Experiment [2] has the same target. In words: qHTS assay for small molecule agonists of farnesoid X receptor signaling (AID 588527).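 Further: series mostly up to about 77 µM; 0% = vehicle basal and 100% = reference agonist.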 The conditions noted are these: HEK293T FXR-UAS-bla, beta-lactamase ratio, 16 h; activation: stronger effect = higher value. In a few lines: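 FXR-UAS-bla HEK293T cells (10% dialyzed FBS) preincubated 5-7 h at 37 C, then compounds at up to 92 uM for 16 h at 37 C. CCF4 beta-lactamase read-out after 2 h RT. Normalized to chenodeoxycholic acid (100 uM) and DMSO; Hill fit gave EC50 and efficacy.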
(qHTS replaces the single test concentration by a dilution series.)

For experiment [3], the target named is Glucocorticoid receptor (Homo sapiens) (UniProt P04150). The experiment in a line: qHTS assay for small molecule agonists of glucocorticoid receptor signaling (AID 588532; active means well fitted curve in the direction sought with a large enough effect in the signal ratio, with a control signal flat; the % refers to the signal ratio;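 further: 100% = dexamethasone at 0.1 µM and 0% = DMSO only wells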). The conditions noted are these: HeLa MMTV-bla, beta-lactamase ratio, agonist, 18 h; activation: stronger effect = higher value, percent of dexamethasone control, DMSO zero. In short, it runs like this: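 Cells were plated and rested 3-5 h at 37 C, compounds were added in titration and incubated 18 h, then CCF4 substrate was loaded for 2 h at RT before reading blue/green fluorescence. EC50 came from Hill-equation fitting.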
Glucocorticoid receptor (Homo sapiens), sequence (P04150 whole entry, looked up): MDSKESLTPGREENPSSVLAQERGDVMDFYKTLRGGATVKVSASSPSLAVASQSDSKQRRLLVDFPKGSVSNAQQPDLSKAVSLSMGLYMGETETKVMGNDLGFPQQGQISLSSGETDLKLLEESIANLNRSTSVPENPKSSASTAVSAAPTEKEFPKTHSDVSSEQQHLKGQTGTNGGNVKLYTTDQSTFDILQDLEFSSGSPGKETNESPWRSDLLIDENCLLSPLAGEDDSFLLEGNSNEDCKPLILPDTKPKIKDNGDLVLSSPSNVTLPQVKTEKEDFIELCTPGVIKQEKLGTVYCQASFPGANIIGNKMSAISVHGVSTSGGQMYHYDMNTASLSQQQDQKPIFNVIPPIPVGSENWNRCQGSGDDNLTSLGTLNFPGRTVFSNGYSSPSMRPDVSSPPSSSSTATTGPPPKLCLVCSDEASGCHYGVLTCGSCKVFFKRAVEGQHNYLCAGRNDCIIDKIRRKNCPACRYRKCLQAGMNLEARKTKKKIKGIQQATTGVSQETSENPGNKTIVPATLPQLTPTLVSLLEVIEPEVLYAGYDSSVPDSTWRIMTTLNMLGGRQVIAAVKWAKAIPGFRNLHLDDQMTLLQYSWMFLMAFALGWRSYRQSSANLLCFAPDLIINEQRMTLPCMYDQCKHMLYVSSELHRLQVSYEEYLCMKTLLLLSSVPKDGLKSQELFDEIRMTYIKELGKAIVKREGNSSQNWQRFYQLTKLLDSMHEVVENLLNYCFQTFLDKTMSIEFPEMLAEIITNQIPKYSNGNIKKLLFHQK

Experiment [4] has as its target Vitamin D3 receptor (Homo sapiens) (UniProt P11473). The experiment in a line: qHTS assay for small molecule agonists of vitamin D receptor signaling (AID 588543).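 Further: 0% = DMSO basal and 100% = reference agonist control.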 In short, it runs like this:
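Agonist-mode beta-lactamase reporter: HEK293T VDR-UAS-bla cells in charcoal-stripped 2% FBS, compound series 16 h 37 C, CCF4 2 h RT. EC50 from Hill fit, scaled against DMSO and 50 nM calcitriol control.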

The nature of experiment [5]: qHTS assay for small molecule agonists of the antioxidant response element (ARE) signaling pathway (AID 651741; active means well fitted activation curve with a large enough effect in the signal ratio; the % refers to the signal ratio; further: potency means the concentration at half of the fitted maximal effect; on activation: % of control where 0% means no effect). In short, it runs like this:
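HepG2 ARE-bla cells plated at 2,000 cells/well and incubated 5 h at 37 C/5% CO2 received 23 nL compound in DMSO. After 16 h at 37 C, LiveBLAzer B/G FRET substrate was applied for 2 h at room temperature and fluorescence read.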

Experiment [6] deals with Peroxisome proliferator-activated receptor gamma (Homo sapiens) (UniProt P37231). The experiment in a line: qHTS assay for small molecule antagonists of peroxisome proliferator-activated receptor gamma signaling (AID 588537; active means well fitted inhibition curve with a large enough effect in the signal ratio, with a control signal flat, not every such curve was filed as active; the % refers to the signal ratio;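 further: reporter cells co-stimulated with 50 nM rosiglitazone agonist during compound treatment; % of control where 0% means no effect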). In a few lines:
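Step one: plate 3000 HEK293 UAS-bla cells per well in medium with 1% stripped serum and hold 6-6.5 h at 37 C. Step two: add compound and 50 nM agonist for 16 h. Step three: CCF4 loading, fluorescence read.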

Experiment [7] in a line: qHTS assay for small molecule agonists of retinoid X receptor alpha signaling (AID 588544). As to conditions: HEK293T RXRa-UAS-bla, beta-lactamase reporter, 18 h; 530 nm emission.
Experiment [8] has as its target Peroxisome proliferator-activated receptor gamma (Homo sapiens) (UniProt P37231). The experiment in a line: qHTS assay for small molecule agonists of peroxisome proliferator-activated receptor gamma signaling (AID 588536; active means well fitted curve in the direction sought with a large enough effect in the signal ratio, with a control signal flat, not every such curve was filed as active; the % refers to the signal ratio;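 further: 0% = DMSO basal wells and 100% = rosiglitazone at 2 µM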). In short, it runs like this:
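GeneBLAzer PPAR-gamma-UAS-bla HEK293 cells in 1% charcoal/dextran-treated FBS medium were treated 16 h at 37 C with compounds. Beta-lactamase activity was read by CCF4 ratio (460/530 nm). Response was normalized to 2 uM rosiglitazone (100%) and DMSO, then Hill-fitted for EC50 and efficacy.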

Experiment [9] can be described thus: qHTS assay for small molecule activators of the human pregnane X receptor (PXR) signaling pathway (AID 720659; call rule not given here; further: 0% is about no effect).
Experiment [10] concerns the target Androgen receptor (Homo sapiens) (UniProt P10275). In words: qHTS assay for small molecule agonists of androgen receptor signaling (AID 588515; active means well fitted curve in the direction sought with a large enough effect in the signal ratio, with a control signal flat; the % refers to the signal ratio; further: on the % scale 0 is the no-effect control and ±100 the full control effect). As to conditions: AR-UAS-bla HEK293, beta-lactamase ratio, agonist 16 h; stronger effect = higher value. In short, it runs like this:
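EC50 and efficacy came from Hill fits of titrations (up to 92 uM) normalized to 30 nM R1881 as 100% and DMSO as 0%. Compound exposure was 16 h at 37 C on AR-UAS-bla HEK293 cells, with a 405/460/530 nm CCF4 fluorescence read.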

Experiment [11] deals with Cytochrome P450 3A4 (Homo sapiens) (UniProt P08684). The experiment in a line: qHTS Assay for Inhibitors and Substrates of Cytochrome P450 3A4 (AID 884; active means well fitted curve in the direction sought with a large enough effect; an effect the other way counts as inactive or inconclusive; further: potency means the concentration at half of the fitted maximal effect; nearly all actives have a fitted effect of over 50% in size). In a few lines:
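20 nM human CYP3A4 with 25 uM Luciferin-PPXE (at KM) in 200 mM KPO4, preincubated 10 min with compound; NADPH regeneration started a 60 min RT reaction. Luciferin detected by luminescence, normalized to 57 uM ketoconazole as full inhibition.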

For experiment [12] the target is unchanged. In words: qHTS Assay for Activators of Cytochrome P450 3A4 (AID 885; active means well fitted curve in the direction sought with a large enough effect; an effect the other way counts as inactive or inconclusive; further: nearly all actives have a fitted effect of over 65% in size). In a few lines:
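Human CYP3A4 (20 nM) with Luciferin-PPXE at 25 uM (its KM) in 200 mM KPO4; 10 min compound preincubation, then NADPH regeneration and 60 min reaction at RT. Luciferin read by luminescence; normalized to 57 uM ketoconazole full inhibition.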

The nature of experiment [13]: Confirmation and Secondary Assay for Modulators of Hemoglobin Beta Chain Splicing at IVS2 654 locus (AID 910; active means well fitted curve in the direction sought with a large enough effect; an effect the other way counts as inactive or inconclusive;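 further: HeLa cells stably carrying EGFP split by mutant beta-globin IVS2-654 intron; % of control where 0% means no effect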). In a few lines: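 HeLa cells stably expressing EGFP interrupted by β-globin IVS2-654 intron, seeded overnight in Opti-MEM/2% FCS, then treated 2 days at 37 °C. Restored splicing read as total peak GFP intensity per well by laser scanning cytometry (488 nm excitation, 500–520 nm emission); 500 nM antisense PNA as control.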

Experiment [14] is described as follows: Confirmation and Secondary Assay for Modulators of Hemoglobin Beta Chain Splicing at IVS2 705 locus (AID 930; active means well fitted curve in the direction sought with a large enough effect; an effect the other way counts as inactive or inconclusive;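 further: HeLa cells stably expressing the EGFP-705 splicing reporter; GFP fluorescence per well restored by corrected splicing of the IVS2-705 intron in EGFP; series mostly up to about 46 µM; % of control where 0% means no effect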). In short, it runs like this:
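HeLa IVS2-705 EGFP reporter cells, 500/well, compound 2 d at 37C; correct splicing yields fluorescent EGFP. Control: 500 nM antisense PNA. Read-out: total peak GFP intensity.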

Experiment [15] deals with Androgen receptor (Homo sapiens) (UniProt P10275). In words: qHTS assay for small molecule antagonists of androgen receptor signaling (AID 588516; active means well fitted curve in the direction sought with a large enough effect in the signal ratio, with a control signal flat, not every such curve was filed as active; the % refers to the signal ratio; further: on the % scale 0 is the no-effect control and ±100 the full control effect). In short, it runs like this:
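Antagonist mode: inhibition of R1881-stimulated (10 nM final) bla reporter in GeneBLAzer AR HEK 293 cells, 16 h at 37C, compounds titrated. IC50 and efficacy from Hill-equation fits of 405/460–530 nm FRET ratios.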

Androgen receptor (Homo sapiens), sequence (P10275 whole entry, looked up): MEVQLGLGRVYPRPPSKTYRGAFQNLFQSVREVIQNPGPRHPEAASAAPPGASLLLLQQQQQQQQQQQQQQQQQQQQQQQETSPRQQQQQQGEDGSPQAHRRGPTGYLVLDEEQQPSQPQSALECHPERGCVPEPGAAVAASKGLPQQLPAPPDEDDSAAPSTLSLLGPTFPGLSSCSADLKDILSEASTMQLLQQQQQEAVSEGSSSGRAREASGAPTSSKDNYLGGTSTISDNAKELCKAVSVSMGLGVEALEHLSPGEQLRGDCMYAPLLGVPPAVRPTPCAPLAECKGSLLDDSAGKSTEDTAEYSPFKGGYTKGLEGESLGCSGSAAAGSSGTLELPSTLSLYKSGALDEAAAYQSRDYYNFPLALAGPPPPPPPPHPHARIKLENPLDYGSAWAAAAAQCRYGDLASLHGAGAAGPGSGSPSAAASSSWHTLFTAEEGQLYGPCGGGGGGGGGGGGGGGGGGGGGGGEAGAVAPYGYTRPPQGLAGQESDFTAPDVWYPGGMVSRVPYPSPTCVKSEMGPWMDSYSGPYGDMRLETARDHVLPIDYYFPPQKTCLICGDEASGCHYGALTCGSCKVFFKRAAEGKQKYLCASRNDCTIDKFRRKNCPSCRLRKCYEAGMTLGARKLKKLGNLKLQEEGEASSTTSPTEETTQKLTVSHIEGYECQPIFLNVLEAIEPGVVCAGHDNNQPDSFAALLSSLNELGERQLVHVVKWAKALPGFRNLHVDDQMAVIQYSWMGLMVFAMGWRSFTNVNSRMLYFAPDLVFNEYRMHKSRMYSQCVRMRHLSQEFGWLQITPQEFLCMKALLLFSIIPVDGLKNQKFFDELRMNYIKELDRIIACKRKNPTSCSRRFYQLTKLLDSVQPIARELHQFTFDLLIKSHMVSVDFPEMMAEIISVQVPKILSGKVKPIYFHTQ
Peroxisome proliferator-activated receptor gamma (Homo sapiens), sequence (P37231 whole entry, looked up): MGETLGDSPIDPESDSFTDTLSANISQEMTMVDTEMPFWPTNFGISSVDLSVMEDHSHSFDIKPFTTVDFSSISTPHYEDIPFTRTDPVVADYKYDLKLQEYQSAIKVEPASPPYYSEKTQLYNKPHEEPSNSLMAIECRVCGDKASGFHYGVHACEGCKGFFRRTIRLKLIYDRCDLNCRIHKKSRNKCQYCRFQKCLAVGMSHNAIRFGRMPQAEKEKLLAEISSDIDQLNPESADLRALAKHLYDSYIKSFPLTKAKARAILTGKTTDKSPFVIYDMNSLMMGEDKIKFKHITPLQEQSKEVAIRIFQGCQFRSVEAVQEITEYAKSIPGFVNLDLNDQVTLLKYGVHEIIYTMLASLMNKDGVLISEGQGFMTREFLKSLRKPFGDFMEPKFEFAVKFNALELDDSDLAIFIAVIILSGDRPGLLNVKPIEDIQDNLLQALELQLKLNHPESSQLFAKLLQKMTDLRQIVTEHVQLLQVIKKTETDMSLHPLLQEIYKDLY
Vitamin D3 receptor (Homo sapiens), sequence (P11473 whole entry, looked up): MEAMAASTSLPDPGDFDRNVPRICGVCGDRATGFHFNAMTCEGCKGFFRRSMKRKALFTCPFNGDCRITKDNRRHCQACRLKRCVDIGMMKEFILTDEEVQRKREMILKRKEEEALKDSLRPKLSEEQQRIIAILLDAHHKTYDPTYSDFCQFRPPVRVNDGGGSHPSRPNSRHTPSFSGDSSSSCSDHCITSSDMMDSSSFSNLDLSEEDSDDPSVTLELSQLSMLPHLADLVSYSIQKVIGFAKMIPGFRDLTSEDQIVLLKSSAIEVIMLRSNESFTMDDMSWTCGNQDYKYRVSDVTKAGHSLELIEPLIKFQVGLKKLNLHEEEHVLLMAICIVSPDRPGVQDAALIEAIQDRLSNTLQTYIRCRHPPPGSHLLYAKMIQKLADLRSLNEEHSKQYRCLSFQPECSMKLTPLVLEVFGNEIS
Cytochrome P450 3A4 (Homo sapiens), sequence (P08684 whole entry, looked up): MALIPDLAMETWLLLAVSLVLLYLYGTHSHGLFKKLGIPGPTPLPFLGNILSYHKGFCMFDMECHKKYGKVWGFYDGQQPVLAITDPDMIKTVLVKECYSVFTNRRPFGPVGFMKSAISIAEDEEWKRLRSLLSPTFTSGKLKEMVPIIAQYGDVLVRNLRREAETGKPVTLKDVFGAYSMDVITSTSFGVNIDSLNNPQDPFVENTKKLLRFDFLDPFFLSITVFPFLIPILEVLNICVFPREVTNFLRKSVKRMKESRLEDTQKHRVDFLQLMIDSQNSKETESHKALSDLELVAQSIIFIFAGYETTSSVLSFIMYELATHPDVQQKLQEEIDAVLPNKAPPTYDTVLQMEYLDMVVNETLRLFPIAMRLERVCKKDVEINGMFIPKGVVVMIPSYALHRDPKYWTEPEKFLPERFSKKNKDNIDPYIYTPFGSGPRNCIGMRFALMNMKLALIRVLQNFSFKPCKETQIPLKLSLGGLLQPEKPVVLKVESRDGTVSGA

On to `COC[C@H](C)N(C(=O)CCl)c1c(C)csc1C`, for which the Potency result in experiment [1] was “inactive”. Further, the activation was -0.72% (inactive) in experiment [2] and -4.92% (inactive) in experiment [3]. In [4], the compound was called inactive. In experiment [5], the Potency was 19.3 µM (active).
Consider `CC(C)C1(C)N=C(c2nc3ccccc3cc2C(=O)O)NC1=O` (stereo unspecified), for which the Potency result in experiment [1] and in experiment [6] was “inactive” in each case. Also, the compound was called inactive in experiment [4]. Moreover, the max response in experiment [7] is 5.36%.
Regarding `Clc1ccc(C2(Cn3cncn3)CC(Br)CO2)c(Cl)c1` (stereo unspecified), the Potency result in experiment [1], in experiment [8] and in [6] was “inactive” in each case. In addition, the activation in experiment [3] was -0.813% (inactive). Also, in experiment [4], the outcome was inactive. In addition, the max response in experiment [7] was 6.2%.
As to `CCCCNC(=O)OCC#CI`, the activation in experiment [2] was 1.93% (inactive). Moreover, the Potency entry in experiment [6] was “inactive”. Moreover, the compound was classed as inactive in experiment [9].
Consider `CC(C)(C)C(O)/C(=C\c1ccc(Cl)cc1Cl)n1cncn1` (stereo unspecified), for which the activation in experiment [2] was 1.69% (inactive).
In the case of `CO/N=C(/C(=O)OC)c1ccccc1COc1ccccc1C`, the activation was -0.265% (inactive) in experiment [2] and -0.293% (inactive) in experiment [3]. Also, the result in experiment [4] and in experiment [9] was inactive. Besides, the max response in experiment [7] is 13.9%. The Potency in experiment [5] was 12.2 µM (active).
`CCc1cc(C)cc(CC)c1-c1c(OC(=O)C(C)(C)C)n2n(c1=O)CCOCC2`: the Potency result in experiment [1], in [8], in [6] and in experiment [5] was “inactive” in each case. The activation in experiment [2] is 2.69% (inactive).
On to `CCOC(=O)C(Cl)Cc1cc(-n2nc(C)n(C(F)F)c2=O)c(F)cc1Cl` (stereo unspecified), for which the Potency entry in experiment [1] and in experiment [8] was “inactive” in each case. For the same compound, the activation is 1.1% (inactive) in experiment [2] and -0.667% (inactive) in experiment [3]. Also, in experiment [7], the max response was 14.3%. The Potency in experiment [5] was 54.5 µM (active). Moreover, in experiment [9], the call was inactive.
Consider `CCC[CH2][Sn]([Cl])([CH2]CCC)[CH2]CCC`, for which the Potency was 35.5 µM (active) in experiment [1] and 24.3 µM (active) in [5]. The activation is 7.19% (inactive) in experiment [2] and -5.41% (inactive) in experiment [3]. In addition, in [7], the max response was -0.857%.
As to `O=C(O)C1(O)c2ccccc2-c2ccc(Cl)cc21` (stereo unspecified), the activation in [10] was -1.34% (inactive); in experiment [2] it was 8.73% (inactive); in [3], -12.8% (inactive). For the same compound, the compound was classed as inactive in experiment [4] and in experiment [9]. Further, the Potency in experiment [5] is 48.6 µM (active).
On to `CCOP(=S)(OCC)SCn1c(=O)oc2cc(Cl)ccc21`, for which the Potency is 0.794 µM (active) in [11] and 27.3 µM (active) in [5]. Further, the Potency entry in experiment [12], in [13] and in experiment [8] was “inactive” throughout. Besides, the result in [14] and in experiment [4] was inactive. Moreover, the activation in experiment [2] is -2.19% (inactive); in experiment [3], 0.851% (inactive).
Consider `O=S(=O)(c1ccc(Cl)cc1)c1cc(Cl)c(Cl)cc1Cl`, for which the activation in [2] was 3.42% (inactive); in [3] it was 0.889% (inactive). For the same compound, in experiment [5], the Potency is 27.3 µM (active).
As to `CCC(C)(C)c1ccc(O)c(C(C)(C)CC)c1`, the Potency result in experiment [1] and in experiment [8] was “inactive” throughout. In addition, the activation in experiment [3] was 5.63% (inactive). The Potency in experiment [5] is 61.1 µM (active).
For the compound `Nc1cccc(Cl)c1Cl`, the Potency result in experiment [15], in experiment [1], in [8] and in [6] was “inactive” each time. The results for the activation in experiment [2] and in experiment [3] were 2.15% (inactive) and 0.21% (inactive), respectively. The compound was classed as inactive in [4] and in experiment [9]. The max response in experiment [7] is -11.4%.
In the case of `CCCCCCCCCCCCCCC(Br)C(=O)O` (stereo unspecified), the Potency result in [1] and in [6] was “inactive” each time. For the same compound, the activation in experiment [2] is 4.69% (inactive). Moreover, the compound was classed as inactive in experiment [9].
`O=C(NC(=O)c1c(F)cccc1F)Nc1cc(Cl)c(OC(F)(F)C(F)F)c(Cl)c1`: the activation in experiment [10] was 7.72% (inactive); in experiment [3], 12.6% (inactive). Besides, the Potency result in experiment [8] and in experiment [6] was “inactive” throughout.
